A number with no mark means an inactive call. How the calls were made is not given here.

The text below walks through data of PubChem BioAssay.

For this assay, the target named is Pantothenate synthetase (Mycobacterium tuberculosis (strain ATCC 25618 / H37Rv)) (UniProt P9WIL5). Kind of assay: Recombinant Mtb pantothenate synthetase (PanC) inhibitors, coupled enzyme, confirmatory (AID 375).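 Further: 0% = full reaction with vehicle and 100% = no enzyme background.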 Conditions: coupled enzyme assay; at 10 µM, stronger effect = higher value.
Chain of Pantothenate synthetase (Mycobacterium tuberculosis (strain ATCC 25618 / H37Rv)) (P9WIL5 whole entry, looked up): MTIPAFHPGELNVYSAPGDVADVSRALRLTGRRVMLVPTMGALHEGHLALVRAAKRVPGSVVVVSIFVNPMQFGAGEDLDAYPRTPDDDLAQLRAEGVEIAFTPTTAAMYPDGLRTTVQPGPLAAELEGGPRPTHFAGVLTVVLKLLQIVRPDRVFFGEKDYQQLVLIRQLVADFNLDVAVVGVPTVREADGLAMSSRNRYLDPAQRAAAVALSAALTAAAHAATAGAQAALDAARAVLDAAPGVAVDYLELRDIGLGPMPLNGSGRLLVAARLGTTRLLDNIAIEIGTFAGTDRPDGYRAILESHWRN
Take `OCCN1CCN(CCCN2c3ccccc3Sc3ccc(Cl)cc32)CC1`: the inhibition was 0%.
Consider `CCOc1ccc(-c2nc(S(=O)(=O)c3ccccc3)c(NCc3cccnc3)o2)cc1`, for which the inhibition was 0%.
As for `CCc1ccccc1N1C(=O)C2CC(C)=C(C)CC2C1=O` (centres undefined), the inhibition is 0%.
As to `O=C(Cn1nnc(-c2cccc(C(F)(F)F)c2)n1)NC(=O)NCc1ccco1`, the inhibition is 0%.
To `COC(=O)CC1SC(=O)NC1=O` (centres undefined) belongs 0%.
Turning to `CCOC(=O)C1CCCN(c2c(N3CCN(c4ccccn4)CC3)c(=O)c2=O)C1` (centres undefined), the inhibition is 2%.
To `COc1ccc(C)cc1S(=O)(=O)N(C)CC(=O)Nc1ccc2c(c1)OCCO2` belongs 2%; to `Cc1cccc(-c2cc3nc(C)cc(NCCCN(C)C)n3n2)c1`, 0%; to `CC(Sc1nnnn1-c1ccccc1)C(=O)Nc1ccc(Cl)cn1` (centres undefined), 2%.
To `COc1ccc(CNc2oc(-c3cccc4ccccc34)nc2C#N)cc1` belongs 0%; to `CCCS(=O)(=O)N1CCCC(C(=O)NC2CCCC(C)C2C)C1` (centres undefined), 0%; to `COC(=O)c1ccc(-c2ccc(CNCC(O)c3ccccc3)o2)cc1` (centres undefined), 1%.
To `Cc1c2cnn(CC(=O)N3CCN(c4ncccn4)CC3)c(=O)c2c(C)n1Cc1ccc(F)cc1` belongs 0%; to `Cn1cnnc1SCC(=O)NCc1cccc(C(F)(F)F)c1`, 0%.
Regarding `COc1ccc(S(=O)(=O)NCCOc2ccccc2)cc1OC`, the inhibition is 0%.
To `OCCNCC(O)Cn1ccc2ccccc21` (centres undefined) belongs 2%; to `CCOc1ccc2nc(NC(=O)C3CCCN(S(=O)(=O)c4c(C)noc4C)C3)sc2c1` (centres undefined), 0%.
To `COc1ccc(-c2oc3ncn(CCN4CCOCC4)c(=N)c3c2-c2ccc(OC)cc2)cc1` belongs 0%; to `COC(=O)c1ccc(COC(=O)c2c(C)nn(Cc3ccccc3Cl)c2Cl)o1`, 0%.
To `CCOC(=O)CC1(CC(=O)OCC)NC(=O)c2c(C)sc(C(=O)OCC)c2N1` belongs 1%; to `COc1ccccc1OCCn1c(=O)sc2ccccc21`, 0%; to `O=C(Cn1cnc2ccccc2c1=O)NCCC(=O)N1CCN(c2ccccc2)CC1`, 0%.
As for `Cn1c(=O)c2c(-c3ccccc3)n(CCCN3CCOCC3)cc2n(C)c1=O`, the inhibition is 0%.
As to `CCN(CC)S(=O)(=O)c1ccc(Br)c(OC)c1`, the inhibition was 0%.
